Drawing on PubChem BioAssay (Tox21), this text covers Potency and outcome for 7 compounds.

Each structure is given as a SMILES string. Where “and” joins values, the source holds several entries; their conditions need not be identical. Equal entries are not always repeated. Unmarked numbers belong to inactive results. Records with an inconclusive call do not appear. Calls of active or inactive are those of the source. Unless noted, calls follow the shape of the dose curve; as a rule, active = well fitted curve in the direction sought with a large enough effect in the repeat runs; inconclusive = weak or mixed curves; inactive = no such curve, though single readings can be large; an effect the other way counts as inactive or inconclusive.

A short description of assay [1]: qHTS assay to identify small molecule antagonists of the androgen receptor (AR) signaling pathway using the MDA cell line in the presence of 0.5 nM R1881 - cell viability counter screen (AID 1259242). Also: nearly all actives have a fitted effect of over 45% in size. Also: potency is read from the fitted curve at half-maximal effect. In outline: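 MDA-kb2 cells (MMTV-luciferase, AR/GR responsive) were treated with compounds plus 0.5 nM R1881 (final) for 16 hr at 37C, 0% CO2. Viability was then read in the same wells as live-cell protease fluorescence (CellTiter-Fluor, 30 min).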
A general note: Quantitative high-throughput screening tests each substance at several concentrations.

The target in assay [2] is Androgen receptor (Homo sapiens) (UniProt P10275). The assay is described as follows: qHTS assay to identify small molecule antagonists of the androgen receptor (AR) signaling pathway using the MDA cell line in the presence of 0.5 nM R1881 (AID 1259243). Also: nearly all actives have a fitted effect of over 50% in size. Also: potency is read from the fitted curve at half-maximal effect. In outline:
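MDA-kb2 cells (MMTV-luciferase, responsive to AR and GR) at 3,000/well, rested 5 h at 37C, 0% CO2, then given compounds plus 0.5 nM R1881 (final) for 16 hr. Luciferase read with ONE-Glo after 30 min at room temperature.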

A short description of assay [3]: qHTS assay to identify small molecule phospholipidosis (PLD) inducers (AID 1259344; active = well fitted curve in the direction sought with a large enough effect; an effect the other way counts as inactive or inconclusive). In outline: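 HepG2 cells, 900/well, treated with compound plus LipidTOX Red for 24 h at 37 C; amiodarone positive and DMSO negative controls. Fixed with paraformaldehyde/Hoechst, then high-content imaging scored LipidTOX pit count and integrated intensity per well and per cell.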

A short description of assay [4]: qHTS assay to identify small molecule HDAC inhibitors (AID 1259364). Also: top concentration of the series differs between compounds; nearly all actives have a fitted effect of over 45% in size. In outline:
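Wild-type HCT-116 cells, plated overnight at 37 C, exposed to compounds 2 hr at 37 C; luminogenic HDAC-Glo substrate then added 30 min at room temperature. Luminescence reports relative endogenous class I/II HDAC activity.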

A short description of assay [5]: qHTS assay to identify small molecule HDAC inhibitors - cell viability counter screen (AID 1259365). Also: series mostly up to about 92 µM; nearly all actives have a fitted effect of over 50% in size. In outline:
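After overnight seeding at 1,500 cells per well, wild-type HCT-116 cultures took up compounds in DMSO for 2hr at 37 C. Viable cell content came from luminescence with CellTiter-Glo.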

The nature of assay [6]: qHTS assay to identify small molecule agonists of the sonic hedgehog signaling (Shh) pathway - cell viability counter screen (AID 1259366). Also: nearly all actives have a fitted effect of over 50% in size. Also: potency is read from the fitted curve at half-maximal effect. An outline of the steps:
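Same-well cytotoxicity read. Gli1-Luc reporter 3T3 cells; compounds 24hr, 37C/5% CO2; CellTiter-Fluor fluorescence.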

The nature of assay [7]: qHTS assay to identify small molecule antagonists of the sonic hedgehog signaling (Shh) pathway - cell viability counter screen (AID 1259367). Also: nearly all actives have a fitted effect of over 55% in size. Also: potency is read from the fitted curve at half-maximal effect. In outline:
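NIH/3T3-derived Gli1-Luc reporter cells, 2,000/well, plated 4 hr before compound addition, then stimulated with conditioned medium for 24 hr at 37C. Viability measured in the same wells by CellTiter-Fluor fluorescence, reagent added at 23 hr for 1 hr.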

Assay [8] can be described thus: qHTS assay to identify small molecule agonists of the sonic hedgehog signaling (Shh) pathway (AID 1259368; calls by dose curve;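 also: NIH/3T3-derived 3T3Gli1-Luc cells carrying a stable Gli1-driven firefly luciferase reporter; series mostly up to about 92 µM; nearly all actives have a fitted effect of over 15% in size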). In outline: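 NIH/3T3-derived 3T3Gli1-Luc cells with stably integrated Gli1-driven firefly luciferase, 2,000 cells/well, compounds added after 4 hr. Incubated 24 hr at 37C, 5% CO2; luminescence read after 30 min with luciferase reagent at room temperature.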

Assay [9] in a line: qHTS assay to identify small molecule agonists of the androgen receptor (AR) signaling pathway in the presence of an antagonist - cell viability counter screen (AID 1259379). Also: nearly all actives have a fitted effect of over 25% in size. Also: potency is read from the fitted curve at half-maximal effect. An outline of the steps: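 MDA-kb2 cells (MMTV-luciferase, AR/GR), 3,000/well, 5 h attachment, then 3.0 µM nilutamide (final) and compounds at 15 concentrations. Viability by CellTiter-Fluor fluorescence after 16 h at 37 °C, 0% CO2, in the reporter wells.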

Assay [10] in a line: qHTS assay to identify small molecule antagonists of the estrogen receptor beta (ER-beta) signaling pathway - cell viability counter screen (AID 1259382). Also: nearly all actives have a fitted effect of over 55% in size. Also: potency is read from the fitted curve at half-maximal effect. An outline of the steps: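 ER-beta-UAS-bla HEK293T cells in 2% charcoal-stripped FBS medium, treated with compound plus 1 nM 17-beta-estradiol for 16 h at 37C. Viability read by CellTiter-Glo luminescence after 30 min at room temperature in the same wells.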

Assay [11] deals with Estrogen receptor (Homo sapiens) (UniProt P03372). The assay is described as follows: qHTS assay to identify small molecule agonists of the estrogen receptor alpha (ER-alpha) signaling pathway in the presence of an antagonist (AID 1259383; calls by dose curve; also: top concentration of the series differs between compounds; nearly all actives have a fitted effect of over 15% in size). In outline: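 VM7Luc4E2 cells express endogenous full-length ER-alpha with an ERE-luciferase reporter and were hormone-deprived for 5 days. Compounds at 15 concentrations were added with 10.0nM ICI-182,780 for 22hr at 37C. Luminescence was read with ONE-Glo.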
Estrogen receptor (Homo sapiens), sequence (P03372 whole entry, looked up): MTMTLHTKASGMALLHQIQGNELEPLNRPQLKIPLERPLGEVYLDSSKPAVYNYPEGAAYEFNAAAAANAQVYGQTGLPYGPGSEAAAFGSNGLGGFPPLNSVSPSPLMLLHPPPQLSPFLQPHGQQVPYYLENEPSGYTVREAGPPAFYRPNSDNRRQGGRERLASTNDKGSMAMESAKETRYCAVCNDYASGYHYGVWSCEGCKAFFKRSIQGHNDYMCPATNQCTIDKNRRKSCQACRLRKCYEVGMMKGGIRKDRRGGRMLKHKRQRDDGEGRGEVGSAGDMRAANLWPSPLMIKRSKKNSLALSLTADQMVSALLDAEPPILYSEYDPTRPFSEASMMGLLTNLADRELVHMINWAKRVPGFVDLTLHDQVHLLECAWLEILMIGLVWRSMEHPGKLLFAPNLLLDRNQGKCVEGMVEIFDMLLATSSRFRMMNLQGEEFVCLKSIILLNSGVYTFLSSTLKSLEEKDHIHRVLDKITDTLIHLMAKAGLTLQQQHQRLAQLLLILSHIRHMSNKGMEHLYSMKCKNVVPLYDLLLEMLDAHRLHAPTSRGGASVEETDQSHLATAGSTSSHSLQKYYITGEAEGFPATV

Assay [12] can be described thus: qHTS assay to identify small molecule agonists or antagonists of the thyroid stimulating hormone receptor (TSHR) signaling pathway - wild type cell line counter screen (AID 1259384; calls by dose curve). In outline:
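Wild-type Hek293 cells, 800/well, 18 h at 37C, then compound with Ro20-1724 for 30 min RT. cAMP by HTRF (cAMP-d2/anti-cAMP cryptate), 1 h RT, fluorescence read. 15 concentrations, triplicates.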

The target in assay [13] is Thyrotropin receptor (Homo sapiens) (UniProt P16473). The experiment in a line: qHTS assay to identify small molecule antagonists of the thyroid stimulating hormone receptor (TSHR) signaling pathway (AID 1259385; calls by dose curve; also: nearly all actives have a fitted effect of over 20% in size; also: potency is read from the fitted curve at half-maximal effect). In outline:
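TSHR-HEK293 cells (800/well) plated 18 h, then compounds with Ro20-1724 and TSH at 1.5 ng/mL final, 30 min at room temperature. cAMP quantified by HTRF (cAMP-d2/anti-cAMP-cryptate, 1 h); 15 concentrations in triplicate.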

The nature of assay [14]: qHTS assay to identify small molecule agonists of the estrogen receptor alpha (ER-alpha) signaling pathway in the presence of an antagonist - cell viability counter screen (AID 1259386).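 Also: series mostly up to about 92 µM; cells exposed to compounds for 22 h at 37 °C before the viability read; nearly all actives have a fitted effect of over 30% in size.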 An outline of the steps:
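Cell viability in VM7Luc4E2 cells (endogenous full-length ER-alpha) measured by CellTiter-Fluor fluorescence in the same wells as the luciferase screen. Cells pre-cultured 5 days in charcoal-stripped serum, then treated 22 h with compounds at 15 concentrations plus 10.0nM ICI-182,780.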

Assay [15] can be described thus: qHTS assay to identify small molecule antagonists of the sonic hedgehog signaling (Shh) pathway (AID 1259369; calls by dose curve; also: nearly all actives have a fitted effect of over 45% in size; also: potency is read from the fitted curve at half-maximal effect). In outline: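 NIH/3T3-derived Gli1-Luc reporter cells plated 4 h, dosed with compound, then stimulated with conditioned medium for 24 h at 37 C. Firefly luciferase luminescence read after 30 min with detection reagent at room temperature.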
For assay [16], the target named is Estrogen receptor beta (Homo sapiens) (UniProt Q92731). The assay is described as follows: qHTS assay to identify small molecule agonists of the estrogen receptor beta (ER-beta) signaling pathway (AID 1259377; active = well fitted activation curve with a large enough effect in the signal ratio in the repeat runs, not every such curve was filed as active; the % refers to the signal ratio). An outline of the steps: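 Read-out: beta-lactamase FRET fluorescence. Cell line: ER-beta-UAS-bla HEK293T in 2% charcoal-stripped FBS. Exposure: 16 hr at 37C. Substrate step: 2 h at room temperature.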
Estrogen receptor beta (Homo sapiens), sequence (Q92731 whole entry, looked up): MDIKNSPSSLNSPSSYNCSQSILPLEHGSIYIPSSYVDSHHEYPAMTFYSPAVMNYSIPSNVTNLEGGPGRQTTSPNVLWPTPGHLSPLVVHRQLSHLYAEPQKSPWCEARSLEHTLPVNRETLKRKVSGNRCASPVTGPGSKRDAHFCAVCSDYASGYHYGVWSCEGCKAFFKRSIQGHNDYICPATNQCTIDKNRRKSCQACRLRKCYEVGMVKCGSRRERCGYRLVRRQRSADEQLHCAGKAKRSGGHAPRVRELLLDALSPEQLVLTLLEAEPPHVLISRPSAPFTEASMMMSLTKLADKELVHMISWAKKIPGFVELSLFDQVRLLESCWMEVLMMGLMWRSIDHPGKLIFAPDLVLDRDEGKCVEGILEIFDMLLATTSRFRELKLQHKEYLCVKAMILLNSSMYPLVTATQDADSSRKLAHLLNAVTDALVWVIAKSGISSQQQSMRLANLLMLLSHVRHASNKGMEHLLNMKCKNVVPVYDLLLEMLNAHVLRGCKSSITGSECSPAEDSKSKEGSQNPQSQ

Assay [17] has the same target. The experiment in a line: qHTS assay to identify small molecule antagonists of the estrogen receptor beta (ER-beta) signaling pathway (AID 1259378; active = well fitted inhibition curve with a large enough effect in the signal ratio in the repeat runs, not every such curve was filed as active; the % refers to the signal ratio; also: potency is read from the fitted curve at half-maximal effect). An outline of the steps:
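ER-beta-UAS-bla HEK293T cells in 2% charcoal-stripped FBS medium treated with compound plus 1nM final 17-beta-estradiol for 16 hr at 37C. Beta-lactamase reporter read by FRET substrate fluorescence after 2 hours at room temperature.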

Assay [18] in a line: qHTS assay to identify small molecule agonists of the estrogen receptor beta (ER-beta) signaling pathway - cell viability counter screen (AID 1259380). Also: nearly all actives have a fitted effect of over 30% in size. Also: potency is read from the fitted curve at half-maximal effect. An outline of the steps: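 ER-beta-UAS-bla HEK293T cells in medium with 2% charcoal-stripped FBS, pre-incubated 6 hr, then treated 16 hr at 37C. Cytotoxicity read in the same wells by CellTiter-Glo luminescence after 30 min at room temperature.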

Assay [19] concerns the target Androgen receptor (Homo sapiens) (UniProt P10275). The assay is described as follows: qHTS assay to identify small molecule agonists of the androgen receptor (AR) signaling pathway in the presence of an antagonist (AID 1259381; calls by dose curve; also: nearly all actives have a fitted effect of over 15% in size). In outline: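 MDA-kb2 cells carrying MMTV-luciferase (AR/GR responsive), 3,000 cells/well, co-treated with 3.0 uM nilutamide final. Compounds at 15 concentrations, 16 hr at 37C without CO2. Luciferase luminescence read after 30 min with ONE-Glo.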

Assay [20] addresses Estrogen receptor (Homo sapiens) (UniProt P03372). The experiment in a line: qHTS assay to identify small molecule antagonists of the estrogen receptor alpha (ER-alpha) signaling pathway using the BG1 cell line in the presence of 0.1 nM 17-beta-estradiol (AID 1259244). Also: potency is read from the fitted curve at half-maximal effect; nearly all actives have a fitted effect of over 50% in size. In outline: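 VM7Luc4E2 cells (endogenous full-length ER-alpha, 4×ERE-luciferase), kept 5 days in phenol red-free, charcoal-stripped FBS medium; 4,000 cells/well. Compounds added with 0.1 nM (final) 17beta-estradiol, 22 hr at 37C; luminescence read with ONE-Glo after 30 min.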

Androgen receptor (Homo sapiens), sequence (P10275 whole entry, looked up): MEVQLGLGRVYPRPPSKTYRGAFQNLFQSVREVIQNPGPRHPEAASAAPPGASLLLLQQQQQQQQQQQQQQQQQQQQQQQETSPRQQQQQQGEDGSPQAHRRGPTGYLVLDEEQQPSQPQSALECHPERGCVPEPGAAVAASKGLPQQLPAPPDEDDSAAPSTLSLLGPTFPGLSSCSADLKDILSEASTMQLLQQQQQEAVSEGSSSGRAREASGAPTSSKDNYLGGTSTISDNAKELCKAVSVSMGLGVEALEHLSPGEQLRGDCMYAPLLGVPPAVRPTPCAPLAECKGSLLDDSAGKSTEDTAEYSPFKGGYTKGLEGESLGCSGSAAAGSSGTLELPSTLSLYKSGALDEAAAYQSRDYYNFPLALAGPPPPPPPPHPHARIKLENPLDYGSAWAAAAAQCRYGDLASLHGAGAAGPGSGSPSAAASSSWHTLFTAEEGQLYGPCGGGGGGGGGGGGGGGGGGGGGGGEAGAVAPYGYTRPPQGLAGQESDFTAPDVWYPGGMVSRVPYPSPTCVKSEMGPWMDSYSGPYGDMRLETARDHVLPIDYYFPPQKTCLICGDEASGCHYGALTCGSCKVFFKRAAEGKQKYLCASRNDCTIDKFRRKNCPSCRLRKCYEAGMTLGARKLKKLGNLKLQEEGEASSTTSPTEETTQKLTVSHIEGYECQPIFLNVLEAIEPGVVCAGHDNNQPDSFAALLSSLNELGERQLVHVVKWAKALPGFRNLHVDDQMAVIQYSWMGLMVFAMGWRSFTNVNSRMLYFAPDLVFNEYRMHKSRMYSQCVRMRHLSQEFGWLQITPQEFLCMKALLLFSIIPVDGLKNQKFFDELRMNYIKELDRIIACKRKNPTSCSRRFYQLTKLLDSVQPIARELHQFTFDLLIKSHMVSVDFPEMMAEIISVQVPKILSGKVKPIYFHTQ
Thyrotropin receptor (Homo sapiens), sequence (P16473 whole entry, looked up): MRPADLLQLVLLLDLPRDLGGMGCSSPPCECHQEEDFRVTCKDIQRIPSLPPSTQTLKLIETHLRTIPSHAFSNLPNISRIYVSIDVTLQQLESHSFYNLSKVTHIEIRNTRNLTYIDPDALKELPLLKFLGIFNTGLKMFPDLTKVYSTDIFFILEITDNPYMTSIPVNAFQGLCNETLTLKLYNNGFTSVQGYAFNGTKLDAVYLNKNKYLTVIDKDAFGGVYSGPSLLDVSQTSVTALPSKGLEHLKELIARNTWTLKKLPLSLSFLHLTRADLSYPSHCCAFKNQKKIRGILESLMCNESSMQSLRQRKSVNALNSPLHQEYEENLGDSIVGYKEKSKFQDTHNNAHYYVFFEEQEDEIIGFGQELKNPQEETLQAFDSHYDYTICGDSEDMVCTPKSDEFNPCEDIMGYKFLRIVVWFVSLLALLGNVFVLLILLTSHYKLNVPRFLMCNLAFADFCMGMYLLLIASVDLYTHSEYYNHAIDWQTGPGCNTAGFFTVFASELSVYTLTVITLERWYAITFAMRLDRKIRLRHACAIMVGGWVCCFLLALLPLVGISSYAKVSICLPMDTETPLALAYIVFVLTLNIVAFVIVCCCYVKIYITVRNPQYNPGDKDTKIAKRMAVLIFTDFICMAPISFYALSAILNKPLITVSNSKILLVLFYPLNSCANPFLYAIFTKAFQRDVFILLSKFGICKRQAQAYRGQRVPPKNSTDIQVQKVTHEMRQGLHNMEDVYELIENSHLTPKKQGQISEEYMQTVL

On to `CCCN(CCc1cccs1)[C@H]1CCc2c(O)cccc2C1`, for which the Potency result in assay [1], in [3], in assay [4], in assay [5], in assay [6] and in assay [7] was “inactive” throughout. Moreover, the Potency result in [8], in assay [9], in assay [10], in assay [11], in assay [13] and in assay [14] was “inactive” each time. Besides, in assay [2], the Potency was 26.6 µM (active). The call in [12] was inactive.
Turning to `CC(=O)O[C@@H]1C[C@@H]2CC[C@@]1(C)C2(C)C`, the Potency result in [1], in assay [2], in [4], in [5], in assay [6] and in assay [7] was “inactive” each time. For the same compound, the Potency result in assay [8], in assay [15], in [16], in assay [17], in assay [9] and in assay [18] was “inactive” throughout. The Potency result in assay [13] is “inactive”. In addition, in assay [12], the compound was classed as inactive.
Consider `CCCOc1sc(C(=O)N2CCC(c3cc(CN)ccc3F)CC2)c(C)c1Br`, for which the Potency in assay [1] is 39.7 µM (active); in assay [2], 39.7 µM (active); in [6], 22.3 µM (active); in assay [7] it was 25 µM (active); in assay [9] it was 56 µM (active); in [18], 28.1 µM (active). The Potency in assay [10] was 25 µM (active); in assay [13], 56 µM (active). Besides, the Potency entry in [8], in assay [15], in assay [19] and in [11] was “inactive” in each case. In addition, the compound was called inactive in assay [12].
Turning to `C=C(c1ccc(C(=O)O)cc1)c1cc2c(cc1C)C(C)(C)CCC2(C)C`, the Potency result in assay [1], in [3], in assay [4], in [5], in [6] and in assay [7] was “inactive” each time. The Potency entry in assay [8], in assay [15], in assay [9], in [11] and in assay [14] was “inactive” throughout. Further, the Potency was 12.2 µM (active) in assay [20]; 8.41 µM (active) in assay [17]; 34.4 µM (active) and 33.5 µM (active) in assay [18]; 34.4 µM (active) and 29.8 µM (active) in [10].
Take `CN(C)CCOC(c1ccccc1)c1ccccc1` (tested in a mixture with another compound): the Potency result in assay [1], in assay [2], in [4], in assay [5], in [6] and in [8] was “inactive” each time. Further, the Potency entry in assay [9], in assay [19], in [11] and in assay [13] was “inactive” in each case. The Potency is 61.6 µM (active) in assay [7], 24.5 µM (active) in [15] and 69.1 µM (active) in assay [18]. For the same compound, the compound was classed as inactive in [12].
Consider `c1cc(OCC2CO2)cc(OCC2CO2)c1` (configuration not stated), for which the Potency entry in assay [1], in assay [5], in [8], in [9], in assay [18] and in assay [19] was “inactive” each time. In addition, the Potency result in assay [10], in [11] and in [13] was “inactive” throughout. Further, the Potency was 48.2 µM (active) in [2], 48.2 µM (active) in assay [20], 21.5 µM (active) in [6] and 19.2 µM (active) in [15]. In addition, in assay [12], the call was inactive.
With `CC(NCCC(c1ccccc1)c1ccccc1)c1ccccc1` (configuration not stated), the Potency in [1] is 21.1 µM (active); in [2], 21.1 µM (active); in assay [15], 26.6 µM (active); in assay [17], 26.6 µM (active); in assay [9] it was 23.7 µM (active); in assay [18], 18.8 µM (active). Further, the Potency was 18.8 µM (active) in [10] and 29.8 µM (active) in assay [13]. The Potency entry in [4], in assay [5], in [8] and in [11] was “inactive” throughout. In [12], the compound was classed as inactive.
